From PubChem BioAssay
DAX1 inh-1 – DAX1 (NR0B1) inhibitors on StAR promoter, primary screen, cell-based, luminescence, SF-1 (NR5A1), full-length DAX-1; inhibition, % at 6.8 µM; AID 652010, 2013; HEK293T StAR-luciferase reporter, SF-1/DAX-1 repression relief; hit rate 1.1% among 370,000;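 active = inhibition above the mean over all tested compounds plus 3 SD, cut at about 3.6% in these data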;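 also: 0% = DAX-1 cells with DMSO and 100% = cells lacking DAX-1 with DMSO; higher inhibition means more luminescence from relief of DAX-1 repression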
DAX1 inh-2 – DAX1 (NR0B1) inhibitors, primary screen, cell-based, HEK293, Gal4-DAX1, luciferase luminescence; inhibition, % at 6.75 µM; HEK293 Gal4-DAX1 luciferase reporter; hit rate 0.99% among 340,000; AID 504766, 2011;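 active = inhibition above the mean over all tested compounds plus 3 SD, cut at about 4.2% in these data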;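 also: 0% = DAX1-transfected cells with DMSO and 100% = empty-vector control cells with DMSO; inhibition shows as a rise in luminescence from relieved DAX1 repression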
Target sequence (P51843 207-470 limits assumed): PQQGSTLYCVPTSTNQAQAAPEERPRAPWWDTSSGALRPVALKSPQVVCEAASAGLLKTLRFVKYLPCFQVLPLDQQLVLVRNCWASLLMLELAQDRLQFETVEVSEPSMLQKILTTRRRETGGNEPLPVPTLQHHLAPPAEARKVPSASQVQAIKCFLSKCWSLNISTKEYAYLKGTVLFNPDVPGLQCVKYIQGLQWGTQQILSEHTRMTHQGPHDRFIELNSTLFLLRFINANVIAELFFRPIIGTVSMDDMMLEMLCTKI
hcDAF-12 act – H. contortus DAF-12 nuclear receptor activators, primary screen, cell-based, luminescence, HEK293, lit1-tk-luc reporter; activation, % at 6.8 µM; AID 652067, 2013; HEK293 hcDAF-12 lit1-tk-luc reporter; 0% DMSO, 100% Δ7-dafachronic acid; hit rate 1.4% among 370,000;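 active = activation above the mean of all tested compounds plus 3 SD, cut at about 5.5% in these data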;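 also: 100% = response to 3 µM Δ7-dafachronic acid high control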
hgDAF12 agonist – H. glycines DAF-12 receptor agonists, primary screen, cell-based, luminescence, HEK293, GAL4 fusion, UAS-luciferase | HEK293 GAL4-hgDAF12 UAS-luciferase reporter, agonist luminescence; normalized to butyrate control | activation, % at 6.8 µM | hit rate 1.8% among 370,000;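 active = activation above a cutoff set at the mean of all screened compounds plus 3 SD, cut at about 10% in these data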;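 also: 0% = DMSO wells and 100% = sodium butyrate wells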
ssDAF12 agonist – S. stercoralis DAF-12 nuclear receptor activators, primary screen, cell-based, luminescence, HEK293, GRIP1 co-expression, lit1-tk-luc; Nuclear hormone receptor DAF-12 (Strongyloides stercoralis); HEK293 ssDAF-12/GRIP1 lit1-tk-luc reporter; % of 3 µM dafachronic acid response; activation, % at 6.8 µM; hit rate 1% among 370,000;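 active = activation above the mean over all tested compounds plus 3 SD, cut at about 0.9% in these data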;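 also: 0% = DMSO-only wells and 100% = 3 µM delta7-dafachronic acid wells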
LXR ag – LXR agonists, Gal4 luciferase reporter, confirmation, counter-screen for hcDAF-12 agonist project, cell-based, luminescence, HEK293, H. contortus campaign. HEK293 Gal4-LXR tk-luc reporter, 24 h; normalized: DMSO 0%, positive control 100%. 3,400 tested, under 10 active. shares compounds with hcDAF-12 act. activation, % at 6.8 µM;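 active = mean percent activation of the reporter above a cutoff set as the average over tested compounds plus their standard deviation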
hcDAF12 ag – H. contortus DAF-12 receptor agonists, confirmation, cell-based, luminescence, HEK293, lit1-tk-luc, triplicate; shares compounds with hcDAF-12 act; HEK293 hcDAF-12 lit1-tk-luc reporter; % of Δ7-dafachronic acid response; activation, % at 6.8 µM; hit rate 61% among 3,400; AID 743032, 2013;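 active = mean activation across triplicate tests above the threshold derived from the earlier primary screen, cut at about 5.5% in these data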;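 also: 0% = DMSO only wells and 100% = 3 µM Δ7-dafachronic acid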
hgDAF12 conf – H. glycines DAF-12 receptor agonists, confirmation, cell-based, luminescence, HEK293, GAL4-LBD fusion | HEK293 GAL4-hgDAF12 luciferase reporter, agonist mode; percent of butyrate response | activation, % at 6.8 µM | AID 743050, 2013 | hit rate 80% among 3,300 | shares compounds with hgDAF12 agonist;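 active = mean activation over triplicate wells above the hit cutoff derived from the earlier primary screen, cut at about 11% in these data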;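 also: 0% = DMSO low control and 100% = 2 mM sodium butyrate high control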
LXRb DAF12 ctr – LXR agonists, Gal4 luciferase reporter, confirmation, counter-screen for hgDAF-12 agonist project, cell-based, luminescence, HEK293, H. glycines campaign; activation, % at 6.8 µM; AID 743051, 2013; 3,300 tested, under 10 active; 24 h; shares compounds with hgDAF12 agonist;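 active = mean activation of the triplicate above a set limit carried over from the primary screen, none filed active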
* = called active by the depositor; · = no result shown. Rows were chosen to be rich in hits. Some 4.1% of all compounds tested hit in one or more screens of this group.

SMILES	DAX1 inh-1	DAX1 inh-2	hcDAF-12 act	hgDAF12 agonist	ssDAF12 agonist	LXR ag	hcDAF12 ag	hgDAF12 conf	LXRb DAF12 ctr
COC(=O)c1ccc2nc(-c3ccc(C)cc3)c(Cc3ccsc3)n2c1	1	·	0	9	-1	·	·	·	·
Cc1cc(CN(C)C(=O)CCc2nnc(Cc3cccc(C(F)(F)F)c3)o2)on1	1	3	2	6	0	·	·	·	·
COc1ccc(-c2cc3cccc(OC)c3oc2=O)cc1	3	-1	7.3*	16*	0	2	7.8*	24*	1
CCOC(=O)[C@]12CCCC=C1N(Cc1ccc(OC)cc1)C(=O)[C@@H]2CC(=O)NCCCN1CCCC1=O	-1	·	-2	-3	-1	·	·	·	·
NS(=O)(=O)c1ccc(CCNC(=O)CSc2nc3ccsc3c(=O)n2CCCCCC(=O)O)cc1	-1	2	2	1	-1	·	·	·	·
CCc1ccc(NC(=O)COc2ccc(F)cc2C(=O)c2cnn(-c3ccccc3)c2)cc1	2	2	12*	18*	1	0	7.8*	7	0
Fc1cccc(Cc2c(-c3cccc(Br)c3)nc3ccc(Cl)cn23)c1	2	·	1	5	0	·	·	·	·
CCOC(=O)c1c(C)oc2c1cc(O)c1ccccc12	3	4	13*	17*	3.1*	1	13*	20*	1
N#CC1=C(O)CCCn2c1nc1ccccc1c2=O	1	0	0	-1	-1	·	·	·	·
CCCCC(=O)Nc1cc(C)c(NC(=O)c2cccs2)cn1	0	0	-2	0	-2	·	·	·	·
C/C(=N/NC(=O)c1cccnc1)c1cccc(O)c1	1	·	2	2	0	·	·	·	·
CN1OC[C@@H]2CN3C(=NCCc4ccccc4)Sc4ccccc4[C@@H]3C[C@@H]21	0	·	2	6	-1	·	·	·	·
CCCC/C=C1/[C@H](c2ccc(Cl)cc2)N(Cc2ccc3c(c2)OCO3)C2=N[C@H](c3ccccc3)CC(=O)N21	0	·	-1	-2	-2	·	·	·	·
CC(C)c1ccc(NC(=O)c2snc3ccc(Cl)cc23)cc1	3.8*	3	11*	20*	2.7*	1	12*	17*	1
Cc1c(-c2nc(N)nc(Nc3ccccc3F)n2)oc2ccccc12	3.7*	4	7.5*	14*	0.9*	2	7.3*	18*	1
O=C(Nc1ccc2ccccc2n1)c1ccccc1	2	4	13*	20*	1.1*	2	12*	21*	1
O=C(Nc1ccc(N2C(=O)CC(c3ccccc3)C2=O)c(Cl)c1)c1ccccn1 (stereo not drawn)	·	·	0	-1	-1	·	·	·	·
Cc1nc2ccc(NC(=O)c3cc(Cl)ccn3)cc2s1	4	4	7.0*	16*	0	1	5.8*	15*	1
C[C@H]1C2CC(OC(=O)Nc3ccc(F)cc3)C(C2)[C@H]2CCCCN21 (stereo partly drawn)	-1	·	-1	-3	0	·	·	·	·
COCCN1Cc2c(sc(C)c2C)N(C(=O)c2ccccc2)C1	2	2	9.2*	14*	1.7*	0	3	8	0
O=C(CN1CCOCCOCCOCC1)Nc1ccccc1	0	1	-3	4	-2	·	·	·	·
O=C(N/N=C/c1c[nH]c2ccccc12)c1cccs1	1	·	6.9*	14*	1.7*	1	6.4*	11*	0
O=C(Nc1ccccc1Cl)c1cc(=O)c2ccccc2o1	1	2	0	10	-1	·	·	·	·
Clc1ccc2nc(-c3ccccc3)cn2c1	2	-1	11*	18*	1.9*	2	9.7*	18*	1
COc1ccc(C2CC3CN(C4CCCCC4)C(=O)C3N2C)cc1 (stereo not drawn)	-1	·	-3	1	-1	·	·	·	·
SMILES	DAX1 inh-1	DAX1 inh-2	hcDAF-12 act	hgDAF12 agonist	ssDAF12 agonist	LXR ag	hcDAF12 ag	hgDAF12 conf	LXRb DAF12 ctr
CCOC(=O)c1csc(-c2sccc2Br)n1	3	3	7.0*	16*	0.9*	1	5.8*	16*	1
COc1ccc(-c2cc(-c3nnc4sc(Cc5cccs5)nn34)[nH]n2)cc1	-1	·	-3	-2	-2	·	·	·	·
CC(C)OC(=O)c1ccc2nc3ccccc3nc2c1	2	3	7.8*	17*	1.2*	2	8.1*	17*	1
CN=C1S/C(=C\c2cc(C)n(-c3ccccc3F)c2C)C(=O)N1C	-2	1	-3	-6	-3	·	·	·	·
O=S1(=O)CC2c3ccccc3CN2CN1C1CCCC1 (stereo not drawn)	0	·	2	0	0	·	·	·	·
COc1ccc2cc(-c3nc4ccccc4n3C)c(=O)oc2c1	4.1*	3	6.8*	16*	0	1	6	11*	0
c1ccc(CCc2nc(-c3ccccn3)no2)cc1	4	2	2	9	-1	·	·	·	·
COc1ccc2cc(C(=O)N3CCc4ccccc43)[nH]c2c1	3	3	14*	19*	1.6*	2	13*	24*	1
CSc1ccccc1OCc1cc(C(=O)N[C@H]2CCCCNC2=O)no1	4.4*	1	7.2*	19*	0	1	3	10	0
Cc1ccc(C(=O)Nc2ccc3ccccc3n2)cc1	3	1	8.2*	15*	2.7*	2	8.4*	21*	1
